The campaign covered roughly 1,400 compounds. About 140 (10%) were called active. These entries were drawn from the full list. Results with a measured potency or affinity are listed apart. A number with no mark means an inactive call.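 The calls were made as follows: active = Half-maximal inhibitory dose from the fit at or below ten times the top valid tested dose; inconclusive = Invalid fit, or flat curve showing 30 to 70% inhibition; inactive = the rest.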
biological target: Lysine-specific demethylase 4C (Homo sapiens) (UniProt Q9H3R0); test: inhibition of JMJD2C H3K9me3 demethylation – biochemical, DELFIA europium, cherry-picked samples, dose response (AID 488835); details: GST-JMJD2C(1-420); series mostly up to 6 µM; activity change, negative = inhibition: at the top concentration;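 also: signal is the H3K9me2 demethylation product detected by a dimethyl-specific antibody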
Sequence (Q9H3R0 1-420 limits assumed): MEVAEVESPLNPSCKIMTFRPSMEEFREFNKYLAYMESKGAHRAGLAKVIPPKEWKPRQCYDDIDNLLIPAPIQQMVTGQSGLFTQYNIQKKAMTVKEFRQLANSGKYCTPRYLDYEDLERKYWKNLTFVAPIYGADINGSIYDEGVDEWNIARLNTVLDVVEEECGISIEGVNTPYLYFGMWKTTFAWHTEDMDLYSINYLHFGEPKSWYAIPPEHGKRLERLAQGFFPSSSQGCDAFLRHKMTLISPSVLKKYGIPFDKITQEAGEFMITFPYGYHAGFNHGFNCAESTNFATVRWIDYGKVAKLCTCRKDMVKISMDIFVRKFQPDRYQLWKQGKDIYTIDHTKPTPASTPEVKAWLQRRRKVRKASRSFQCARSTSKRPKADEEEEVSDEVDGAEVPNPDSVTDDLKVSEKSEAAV

Compound | activity change, negative = inhibition
CC1CCCCC12NC(=O)N(CC(=O)NCCc1ccccn1)C2=O (stereo unspecified) | 2.94%
COc1ccc(NC(=O)Nc2c[nH]c(=O)[nH]c2=O)cc1OC | -17.8%
COc1ccc(C(=O)OCCc2sc[n+](CC(=O)c3ccccc3)c2C)cc1 | 3.83%
CCOC(=O)N1CCC(c2nc3ccccc3[nH]2)CC1 | 4.41%
O=C(O)c1ccc(/C=N/Nc2cccc(C(F)(F)F)c2)cc1 | 1.51%
O=C(c1cccc(C(F)(F)F)c1)N1CCCC1 | 2.21%
Cn1c2ccccc2c(=O)c2ccc(NCCc3cccs3)cc21 | -2.85%
COc1cccc(C(C[N+](=O)[O-])c2c(C)[nH]n(-c3ccccc3)c2=O)c1 (stereo unspecified) | -3.47%
CCCc1nn(C)c(C(=O)Nc2ccc(C)c(C)c2)c1Cl | -4.42%
O=C(Nc1nc2ccccc2n1CCN1CCCC1)C1CCCCC1 | 1.08%
Cc1ccc(/C=N\NC(=O)c2cc([N+](=O)[O-])cc([N+](=O)[O-])c2)o1 | 5.01%
O=C(N/N=C/c1cc([N+](=O)[O-])cc([N+](=O)[O-])c1O)/C(=C\c1cccs1)NC(=O)c1ccccc1 | 10.2%
CC(C)c1ccc(NC2CCCN(C(=O)CCN3CCCCC3=O)C2)cc1 (stereo unspecified) | 16.1%
c1ccc(-c2csc(-n3cccn3)n2)cc1 | -6.44%
CCOC(=O)c1sc(=S)n(-c2ccc(Cl)cc2)c1SC | -5.62%
O=C(Nc1nnc(-c2cc(Cl)ccc2Cl)o1)c1ccco1 | 1.16%
O=C(Oc1ccc(N2C(=O)CCC2=O)cc1)c1ccccc1 | -2.3%
COc1ccc(OC)c(C2=NOC(C(=O)NCCN3CCOCC3)C2)c1 (stereo unspecified) | 0.98%
CCOC(=O)[C@H]1[C@H]2COc3ccc(OC)cc3[C@@H]2N2C(=O)c3cc(C)ccc3NC(=O)[C@@]12C | 3.57%
Cc1cc2ccccn2c1C(=O)c1ccncc1 | 2.06%
O=C1CC(CSc2ccc(Cl)cc2)=NN1 | -3.58%
CCN(Cc1cc2cc(OC)ccc2[nH]c1=O)C(=O)c1ccncc1 | 2.46%
Cc1ccccc1NC(=S)c1nc2ccccc2[nH]1 | 4.49%
Cc1cccc(C2=N/C(=C\c3cccnc3)C(=O)O2)c1 | 0.125%
O=[N+]([O-])c1ccc(/C=[N+](\[O-])[C@@H]2CCCC[C@@H]2/[N+]([O-])=C/c2ccc([N+](=O)[O-])o2)o1 | 2.35%
Cc1cccc(NC(=O)/C(=C\c2ccc([N+](=O)[O-])o2)NC(=O)c2ccc(Cl)cc2)c1 | -5.59%

Compound | activity change, negative = inhibition
Cc1cccc(N2C(=O)C3C4C=CC(C4)C3C2=O)c1 (stereo unspecified) | 9.08%
COc1cccc(C2c3[nH]c4ccccc4c3CCN2CCCn2cccn2)c1 (stereo unspecified) | -2.21%
N#CCCCCN1c2cccc3cccc(c23)S1(=O)=O | 2.59%
O=C(Cn1cnc2c(OCc3ccccc3)ncnc21)NCCN1CCOCC1 | -2.74%
CN1CCN(c2ccc([N+](=O)[O-])cc2C(=O)N2CCOCC2)CC1 | 2.83%
Cc1c(C(=O)N2CCC3(CC2)CC(=O)c2ccccc2O3)cccc1[N+](=O)[O-] | -4.59%
COc1ccc(OC)c(N(CC(=O)NCc2ccncc2)S(C)(=O)=O)c1 | -3.48%
COc1ccc(-c2cc(C(F)(F)F)n3nc(C(=O)NCCCN4CCOCC4)cc3n2)cc1 | 1.92%
Cc1[nH]c2ccccc2c1-c1ccc(Cl)nn1 | 7.91%
COC(=O)c1ccc(CSc2nnc(N)s2)o1 | 3.51%
COC(=O)c1sc(S(=O)(=O)NCc2ccccc2)c(C(=O)OC)c1C | 0.554%
COc1ccc(NC(=O)N(C)C[C@H]2Oc3c(NC(=O)Nc4ccccc4)cccc3C(=O)N([C@H](C)CO)C[C@@H]2C)cc1 | -1.85%
COC(=O)C(Cc1ccccc1)NC(=O)COc1ccc(C(C)(C)C)cc1 (stereo unspecified) | -0.353%
COc1cc2cnncc2cc1OC | 6.48%
C/C(CC(=O)Nc1cccc(Cl)c1Cl)=N\NC(=O)c1ccccc1N | -1.55%
CC(C)(O)[C@H](O)Cc1cc2ccc(=O)oc2cc1O[C@@H]1O[C@H](CO)[C@@H](O)[C@H](O)[C@H]1O | -1.7% [at 1.6 µM]
CC1(C)CC[C@]2(CO)CC[C@]3(C)C(=CCC4[C@@]5(C)CC[C@H](O)[C@@](C)(CO)C5CC[C@]43C)[C@@H]2C1 (stereo partly specified) | -4.71%
CCN(C[C@H]1N[C@@](C)(C(=O)OC)[C@H]2C(=O)N(C)C(=O)[C@@H]12)C(=O)Nc1ccc(OC)cc1 | 6.79%
COc1ccc(/C=N/NC(=O)c2cc(C)on2)c2ccccc12 | -1.79%
O=C(NCC1CCCO1)c1ccc2c(=O)n(Cc3cccc(Br)c3)c(=S)[nH]c2c1 (stereo unspecified) | 10.2%
Cc1csc(NC(=O)CSc2nnc(-c3ccncc3)n2C)n1 | 0.313%
CCn1c(SCC(=O)Nc2nc(C)cs2)nnc1-c1ccncc1 | 3.16%
CCCn1c2ccccc2c2nnc(SCC(=O)Nc3c(C)n(C)n(-c4ccccc4)c3=O)nc21 | 5.59%
C[C@H](CO)N1C[C@H](C)[C@@H](CN(C)S(=O)(=O)c2ccccc2)Oc2ccc(NS(=O)(=O)c3ccc(F)cc3)cc2C1=O | -0.626%
O=C(COC(=O)Cc1ccccc1F)Nc1ccc(SC(F)F)cc1 | -3.2%
